Records with an inconclusive call do not appear. Calls of active or inactive are those of the source. Calls come from the whole dose curve.
target: Tyrosine-protein kinase ABL1 (Homo sapiens) (UniProt P00519); assay: ABL1 kinase (ABL1-N-HiBiT) SDR gain of signal screen; details: Purified ABL1-N-HiBiT enzyme, Nano-Glo HiBiT luminescence, 30 min compound incubation; series mostly up to 32.9 µM
Procedure, shortened: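 Gain-of-signal luminescence after Nano-Glo HiBiT detection (10 min, room temperature) measures compound binding to 10 nM ABL1-N-HiBiT, which had been incubated 30 min with compound at room temperature, light-protected, without ATP.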

Tyrosine-protein kinase ABL1 (Homo sapiens), sequence (P00519 whole entry, looked up): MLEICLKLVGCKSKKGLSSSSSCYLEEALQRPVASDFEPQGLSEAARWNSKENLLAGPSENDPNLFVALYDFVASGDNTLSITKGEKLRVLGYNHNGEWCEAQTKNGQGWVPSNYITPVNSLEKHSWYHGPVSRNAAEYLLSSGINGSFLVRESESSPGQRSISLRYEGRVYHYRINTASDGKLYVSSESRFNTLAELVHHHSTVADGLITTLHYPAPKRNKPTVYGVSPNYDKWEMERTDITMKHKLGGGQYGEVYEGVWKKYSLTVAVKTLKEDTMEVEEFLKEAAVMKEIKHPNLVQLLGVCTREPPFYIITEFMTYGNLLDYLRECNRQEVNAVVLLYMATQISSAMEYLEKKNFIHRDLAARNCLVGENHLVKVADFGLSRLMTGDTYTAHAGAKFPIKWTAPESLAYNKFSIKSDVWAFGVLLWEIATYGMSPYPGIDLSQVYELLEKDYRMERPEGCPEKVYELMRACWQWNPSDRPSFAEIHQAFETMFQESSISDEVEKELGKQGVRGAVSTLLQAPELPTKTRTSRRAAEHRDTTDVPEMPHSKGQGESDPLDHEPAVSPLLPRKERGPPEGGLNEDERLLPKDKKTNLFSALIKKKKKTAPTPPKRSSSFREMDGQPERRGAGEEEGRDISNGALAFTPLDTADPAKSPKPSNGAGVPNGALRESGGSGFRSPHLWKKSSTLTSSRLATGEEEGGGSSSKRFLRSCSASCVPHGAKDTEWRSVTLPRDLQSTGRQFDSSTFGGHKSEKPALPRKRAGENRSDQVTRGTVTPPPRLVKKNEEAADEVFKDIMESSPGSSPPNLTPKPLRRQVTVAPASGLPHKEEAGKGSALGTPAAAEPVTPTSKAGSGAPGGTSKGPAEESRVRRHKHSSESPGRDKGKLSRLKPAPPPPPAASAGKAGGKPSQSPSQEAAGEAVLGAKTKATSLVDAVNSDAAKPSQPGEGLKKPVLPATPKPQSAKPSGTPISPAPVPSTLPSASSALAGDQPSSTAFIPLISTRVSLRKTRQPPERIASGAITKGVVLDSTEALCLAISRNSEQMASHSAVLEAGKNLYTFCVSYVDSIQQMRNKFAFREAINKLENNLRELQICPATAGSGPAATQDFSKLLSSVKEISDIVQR

Potency, active:
c1ccc(-c2oc3ncnc(NC[C@@H]4CCCO4)c3c2-c2ccccc2)cc1 4.29 µM, O=C(c1cccc(Cl)c1F)N1CCN(Cc2cccc(Nc3nccs3)n2)CC1 3.93 µM, C=CC(=O)N1CCC(Oc2cc3c(Nc4ccc(Cl)c(Cl)c4F)ncnc3cc2OC)CC1 10.8 µM
